Test results: PubChem BioAssay AID1347416 (National Center for Advancing Translational Sciences (NCATS), 2020)
The whole screen tested about 4,100 compounds, of which about 1,600 (39%) were called active. Not shown: some 25% with an inconclusive outcome. This is one part of the list. Unmarked numbers belong to inactive results. Calls come from the whole dose curve; as a rule, active = well fitted inhibition curve with a large enough effect; inconclusive = small, poorly fitted or top-dose-only effect; inactive = no such curve, though single readings can be large or run the other way.

test: qHTS Validation assay for Inhibitors of Plasmodium falciparum Dd2 growth in vitro; note: nearly all actives have a fitted effect of over 70% in size; conditions: P. falciparum Dd2 in RBCs, SYBR Green growth, 72 h; series mostly up to 28.7 µM; activity change, negative = inhibition: at the top concentration
Procedure, shortened: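 P. falciparum Dd2-infected red blood cells (2.5% hematocrit, 0.3% parasitemia) grown 72 h at 37 °C under 5% O2 with compounds in a titration, 29 uM to 0.5 nM final. Growth read as SYBR Green-1 fluorescence after ~16 h lysis; artesunate 300 nM as positive control.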
% is set by controls: 0 for no effect and ±100 for the full control effect; potency is the fitted concentration of half-maximal effect.

SMILES | activity change, negative = inhibition | Potency
COc1ccc(-c2cn(C)c(=O)n3cc(COc4ccc(Cl)cc4)nc23)cn1 | 36.1% [at 43.1 µM] | –
Cc1cccc(-c2cc(C3CCN(S(=O)(=O)c4cccc(C#N)c4)CC3)[nH]n2)c1 | – | 15 µM (active)
CNCC(=O)N1CCC2(CC1)CN(Cc1ccccc1)CC2CO (stereo not given) | 8.38% | –
CCN(Cc1nc2ccccc2n1C)c1ccccc1 | 6.82% | –
CN1N=C2c3ccccc3CCC2C1c1ccc(F)cc1 (stereo not given) | – | 5.96 µM (active)
CC(Sc1nc2sccc2c(=O)n1-c1ccccc1)C(N)=O (stereo not given) | 11.5% | –
O=C(NC1CCCC1)c1ccc(OC2CCN(CCCC(F)(F)F)CC2)c(Cl)c1 | – | 9.44 µM (active)
CC(Oc1ccccc1)C(=O)Nc1cnc(-c2cccc(Cl)c2)nc1 (stereo not given) | -22.4% | –
O=C(Cn1c(=O)n(Cc2ccc(C(=O)NCc3ccc4c(c3)OCO4)cc2)c(=O)c2ccccc21)Nc1cccc(Cl)c1 | – | 5.96 µM (active)
CCCCNC(=O)c1cccc2c1CCN2S(=O)(=O)c1cccc(C)c1 | -16.4% | –
CC(=O)Nc1ccc(CN2CC(N(C)c3ccccc3C)C2)cc1 | – | 12.2 µM (active)
COc1ccc(C(=O)N2CCCC(n3cc(-c4nc(C(C)C)no4)nn3)C2)cn1 (stereo not given) | 0.265% | –
O=C(NC1CCCN(c2cc(-c3ccc(Cl)cc3)[nH]n2)C1)c1ccc(Br)o1 (stereo not given) | -27.2% | –
Oc1ccccc1-c1cc(C2=CCOCC2)c2cncn2c1 | – | 9.68 µM (active)
Cc1cccnc1NC(=O)COc1ccc2oc3c(c2c1)CCCC3 | 26% | –
Cc1ccc(CN2CCNC(=O)C2CC(=O)N(CC(C)C)CC(C)C)cc1 (stereo not given) | 13.2% | –
COc1ccc2c(C)c(C(=O)N3CC(Oc4c(C)cccc4C)C3)oc2c1 | 41.8% | –
O=C(NCc1ccc2c(c1)OCO2)c1cnc2c(c1)N([S+](=O)([O-])c1cccnc1)CCC2 | 1.02% | –
Cc1onc(-c2ccc(Cl)cc2)c1-c1ccnn1S(=O)(=O)c1cccc(C(F)(F)F)c1 | – | 4.73 µM (active)
O=C(NCc1ccccc1)N1CCC(c2nc(C3CCOCC3)no2)CC1 | 13% | –
COc1cccc(CNC(=O)[C@@H]2C[C@@H](O)CN2C2CCN(C(=O)c3ccc(OC)c(F)c3)CC2)c1 | 0.134% | –
CCCCCCc1cc2cc(-c3nnc(-c4ccc(C)cc4)o3)c(=O)oc2cc1O | 75.9% | –
COc1cc(C)cc(CN2CCC(Cc3ccccc3)CC2)c1O | – | 0.75 µM (active)

SMILES | activity change, negative = inhibition | Potency
CCC(=O)N1CCc2cc(Br)cc(S(=O)(=O)C3(C(=O)OC)CC3)c21 | – | 3.76 µM (active)
O=C(c1ccccc1F)N1CCC(Oc2ncccc2C(=O)N2CCCCC2)C1 (stereo not given) | 14.2% | –
CCOc1ccccc1CN1CCC2(CCN(CCC(C)C)CC2)Oc2ccccc21 | – | 3.35 µM (active)
COc1ccc(-c2noc(-c3cccn3CC(=O)N(C)c3ccc(F)cc3)n2)cc1F | -29.9% | –
CC1=C[C@@H](CN2CCN(c3ncccn3)CC2)[C@H](C(C)C)C[C@H]1Cc1nnc(COc2ccc(F)cc2)o1 | – | 0.75 µM (active)
COc1ccc(-n2nc(C)c([C@@H]3C=C[C@@H](NCc4ccc(N(C)C)cc4)C3)c2C)cc1 | – | 4.33 µM (active)
COc1ccc(CCc2nc3nccc(-c4ccc5c(c4)OCCCO5)n3n2)cc1OC | -25.8% | –
COc1ccc(S(=O)(=O)Nc2ccc(C)n(CC(=O)Nc3ccccc3)c2=O)cc1 | – | 2.66 µM (active)
Cc1cc(C)c(S(=O)(=O)n2ccc(-c3ccc(OCCN(C)c4ccccn4)cc3)n2)c(C)c1 | – | 7.5 µM (active)
CC(C)CN1C(=O)c2cccn2CC1C(=O)O (stereo not given) | 31.9% | –
COCC(=O)N[C@H]1C[C@@H](CO)N(Cc2cn[nH]c2-c2ccccc2)C1 | 9.64% | –
CCc1cccc(NC(=O)N2CCCC(c3noc(COc4ccccc4F)n3)C2)c1 (stereo not given) | 6.71% | –
Cc1ccc(S(=O)(=O)NC[C@H]2O[C@H](Cc3cc(-c4cccc(O)c4)on3)CC[C@@H]2O)cc1 | -18.8% | –
Cc1cc(C(=O)CN2C(=O)NC(C)(c3cccc(Br)c3)C2=O)c(C)n1Cc1ccco1 (stereo not given) | – | 13.3 µM (active)
Cn1cc(-c2ccccc2Oc2ccccc2)c2nc(CN3CCOCC3)cn2c1=O | -9.15% [at 43.1 µM] | –
Cc1ccc(-c2nnc(Nc3ccc(O)cc3)c3ccccc23)cc1S(=O)(=O)N1CCN(C)CC1 | – | 6.68 µM (active)
CCOc1ccc(-n2nc3cc(C)c(NC(=O)c4cc(OCC)c(OCC)c(OCC)c4)cc3n2)cc1 | 57.9% | –
Oc1ccc(-c2n[nH]c(=S)n2-c2ccc3c(c2)OCCO3)c(O)c1 | – | 2.66 µM (active)
CCCc1nc2nc(C)c(NS(=O)(=O)c3ccc(F)cc3)c(=O)n2[nH]1 | 15.8% | –
CC(=O)Nc1nc2ccccc2n1Cc1ccc(Cl)cc1 | – | 8.41 µM (active)
Oc1c(C(Nc2nccs2)c2ccc(C(F)(F)F)cc2)ccc2cccnc12 (stereo not given) | – | 5.31 µM (active)
COc1cccc(S(=O)(=O)N2C[C@@H](Oc3ccccc3)C[C@@H]2C(=O)N2CCOCC2)c1 | -1.89% | –
COc1ccc(C2Nc3ccccc3C(=O)N2Cc2ccccc2)cc1COc1ccc(Cl)cc1Cl (stereo not given) | – | 8.41 µM (active)

SMILES | activity change, negative = inhibition | Potency
COc1ccc(C(CCN2CCCCC2)c2c(O)cc(OC)cc2OC)cc1 (stereo not given) | – | 1.33 µM (active)
O=C(Nc1nccs1)C1c2ccccc2C(=O)N(C2CCCC2)C12CCCC2 (stereo not given) | – | 4.22 µM (active)
Cc1nn2c(c1-c1ccccc1Oc1ccccc1)N(Cc1cccc(O)c1)CCC2 | – | 10.9 µM (active)
CCCCCNC(=O)C1CCC(Cn2c(=O)c3sccc3n(CC(=O)N3CCCC3)c2=O)CC1 (stereo not given) | 7.01% | –
Cc1cccc(C(=O)NCCc2ncc(C)n2C2CC2)c1 | -5.93% | –
COc1cc2c(cc1OC)CN(C(=O)c1cccs1)CC2 | -20.1% | –
Oc1cc(NCc2ccccc2)cc2cccnc12 | – | 2.99 µM (active)
O=C(Cn1c(=O)c2cccn2c2cccnc21)NCc1ccccc1F | 21.9% | –
CC(Sc1nc2ccccc2c(=O)n1C)C(=O)N(C)C1CCCCC1 (stereo not given) | – | 5.31 µM (active)
Cc1ccc(C(=O)N2CCc3cc(CNC(=O)CCc4ccccc4)ccc32)cc1 | -22.1% | –
Cc1ccc(CSC2=Nc3ccccc3C3=NC(CC(=O)NCc4ccco4)C(=O)N23)cc1 (stereo not given) | – | 6.68 µM (active)
CCC(O)c1cc2n(n1)CCN(C(=O)CN1CCOc3ccccc3C1)C2 (stereo not given) | 8.38% | –
CCCC(=O)NC(c1ccccc1)c1ccc2cccnc2c1O (stereo not given) | – | 6.68 µM (active)
CN1CCC(NCCC(c2ccc(F)cc2)c2ccc(Cl)cc2)CC1 (stereo not given) | – | 4.22 µM (active)
CCOC(=O)c1c(CN(C)C)n(-c2ccc(C)cc2)c2cc(Br)c(O)cc12 | – | 4.22 µM (active)
Cc1ccc(-n2nc3n(c2=O)CCN(C(=O)c2cccc(Cl)c2)C3)cc1 | 67.3% | –
CC(C)c1ccccc1NC(=O)CSc1nnc(COc2ccccc2Cl)o1 | 38.9% | –
COc1ccc2ncc3c(-c4ccc(C)c(C)c4)nn(CC(=O)NC4CCCCC4)c3c2c1 | 31% | –
CN(C)c1ccc(CC(=O)N2CC[C@@](C)(O)[C@@H](O)C2)cc1 | 24.5% | –
Cc1cccc(N(C)c2nc3ccccc3c3nnc(C)n23)c1 | – | 1.06 µM (active)
CC1(c2ccccc2)O[C@@H]2C[C@H]3[C@@H]4CCC5=CC(=O)C=C[C@]5(C)[C@@]4(F)[C@@H](O)C[C@]3(C)[C@]2(C(=O)CO)O1 (stereo not given in full) | – | 4.73 µM (active)
O=C(CCc1nc2ccccc2s1)N1CCC(c2nc(C3CCOCC3)no2)CC1 | -6.71% | –
O=c1cc(-c2ccccc2)c2ccc3c(c2o1)CN(Cc1cccc(Cl)c1)CO3 | – | 0.842 µM (active)

SMILES | activity change, negative = inhibition | Potency
COc1cccc(/C=C/C(=O)Nc2ccc3nc(N4CCN(C)CC4)cc(C)c3c2)c1OC | – | 5.96 µM (active)
N#C/C(=C\c1ccc(Sc2ccc(Cl)cc2)o1)c1nc2ccccc2[nH]1 | – | 2.99 µM (active)
COc1cc(O)c(C(CCN2CCCC(C)C2)c2ccc(N(C)C)cc2)c(OC)c1 (stereo not given) | – | 1.68 µM (active)
CCc1ccc2oc(-c3ccc(NC(=O)c4cc5ccccc5o4)cc3)nc2c1 | -19.7% | –
O=C(CSc1nc(-c2ccccc2)no1)N1CCN(c2ccc(F)cc2)CC1 | – | 4.22 µM (active)
COc1ccc2c(c1)CCN=C2C[C@H]1CN(C(=O)NC(C)C)CC[C@H]1CC(=O)O | 40.3% [at 43.1 µM] | –
CCOC(=O)c1c(CN2CCCCC2)n(C)c2cc(Br)c(O)cc12 | – | 7.5 µM (active)
COc1ccccc1N1CCN(C(=O)CSc2nc(-c3ccc(C(C)C)cc3)no2)CC1 | – | 0.376 µM (active)
CNC(=O)[C@H]1C[C@H](Oc2ccccc2)CN1C(=O)CCc1nc2ccccc2[nH]1 | 4.06% | –
Cc1ccc(N=Nc2ccc(O)c3ncccc23)cc1 | 62.4% | –
Nc1cc(Cl)ccc1N1CCCC1 | 25.9% | –
Cc1cccc(NC(=O)CCN2CCN(c3ccccc3F)CC2)c1 | 18.2% | –
O=C(Nc1ccc2c(N3CCCCC3)ncnc2c1)c1cc(F)cc(F)c1 | – | 1.88 µM (active)
CN1CCN(c2nc(Nc3ccc(O)cc3)nc3ccccc23)CC1 | – | 4.22 µM (active)
CCc1cccc(-n2c(=O)c3cccnc3n2CC(=O)Nc2ccc(F)c(C)c2)c1 | – | 2.66 µM (active)
O=c1[nH]c(N2CCOCC2)nc2c1CCN(Cc1ccccc1Br)CC2 | – | 15 µM (active)
COc1ccc2[nH]c(C)c(CCN(Cc3cccs3)C(=S)Nc3ccccc3)c2c1 | – | 2.66 µM (active)
COC[C@@H]1CN(c2cnccn2)C[C@H]1C(=O)Nc1ccc(OC)nc1 | 17.9% | –
O=C(Nc1ccc(C2=NCCN2)cc1)c1ccc(C(=O)Nc2ccc(C3=NCCN3)cc2)c([N+](=O)[O-])c1 | – | 0.237 µM (active)
CN1CCN(c2ccc(-c3cccc(N)c3)nn2)CC1 | -6.65% | –
Cc1ccc(NC(=O)c2cc(-c3ccc[nH]3)n[nH]2)cc1C | -25.4% | –
